From PubChem BioAssay
Calls of active or inactive are those of the source.

Columns and labels:
[1] = small molecules captured by biotinylated probe aFSTL3 – biochemical, small-molecule microarray, fluorescence 635/667, stem cell growth factor project, primary screen (AID 1064); conditions: higher = more signal;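 note: measures binding of the biotinylated anti-FSTL3 antibody to printed compounds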
[2] = binders from COS7 lysate, DM2A8 probe, primary screen, torsin A project, cell lysate, small-molecule microarray, fluorescence 635/667 (AID 1065); conditions: higher = more signal, COS7 lysate expressing mutant human TOR1A
[3] = small molecules captured by biotinylated probe aFGF2 – biochemical, small-molecule microarray, fluorescence 635/667, stem cell growth factor project, primary screen (AID 1067); conditions: higher = more signal;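 note: measures binding of biotinylated aFGF2 protein to printed compounds on slides; z-score merges feature fluorescence and signal-to-noise across triplicate slides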
[4] = small molecules captured by biotinylated probe aFGF10 – biochemical, small-molecule microarray, fluorescence 635/667, stem cell growth factor project, primary screen (AID 1071); conditions: higher = more signal;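 note: score merges 667 nm spot intensity and signal to noise from triplicate slides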
[5] = target: Neurogenic locus notch homolog protein 2 (Homo sapiens) (UniProt Q04721); test: small molecules binding Notch2 protein – biochemical, small-molecule microarray, 635 nm fluorescence, stem cell growth factors, primary screen (AID 1073); conditions: higher = more signal
[6] = target: Pro-neuregulin-1, membrane-bound isoform (Homo sapiens) (UniProt Q02297); test: small molecules binding neuregulin-1 protein – biochemical, small-molecule microarray, fluorescence 635/667, psychiatric disease protein project, primary screen (AID 1075); conditions: NRG1 binding, 635 nm fluorescence, higher = more signal;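 note: score combines 667 nm spot fluorescence with signal to noise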
[7] = tested on: Neuregulin-1 EGF-like domain; test: small molecules binding NRG1 EGF domain – biochemical, small-molecule microarray, 635 nm fluorescence, primary screen (AID 1081); conditions: higher = more signal;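 note: binding of the protein to compounds printed on small-molecule microarray slides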
[8] = FRG1 expression reporter modulators in myotubes – cell-based, C2C12 myotubes, firefly/Renilla luciferase, luminescence, FRG1 inhibition for FSHD, primary screen (AID 1084); conditions: FRG1 promoter luciferase, higher = more signal, called active from +8 up or from −8 down
[9] = small molecules captured by biotinylated probe aFST – biochemical, small-molecule microarray, fluorescence 635/667, stem cell growth factor project, primary screen (AID 1086); conditions: higher = more signal;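 note: score merges 667 nm fluorescence with signal-to-noise of each printed compound spot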
[10] = binders of probe aHhip on microarray, primary screen, stem cell growth factor project, biochemical, small-molecule microarray, fluorescence 635/667 (AID 1087); conditions: higher = more signal;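 note: score merges spot fluorescence at 667nm with spot signal to noise ratio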
[11] = tested on: PRMT1 (protein arginine N-methyltransferase 1); test: small molecules binding arginine methyltransferase PRMT1 – biochemical, small-molecule microarray, 635 nm fluorescence, primary screen (AID 1088); conditions: higher = more signal;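 note: binding of Prmt1 protein to compounds spotted on small-molecule microarray slides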
[12] = growth effects on S. cerevisiae YJM789 – YJM789 clinical isolate, OD600, 24 h, basal, primary screen (AID 1089); conditions: higher = more signal, called active from +8 up or from −8 down;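 note: growth of clinical yeast isolate S. cerevisiae YJM 789 seeded 1000 cells per well; test concentration not given here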
[13] = S. pombe growth modifiers, basal conditions – strain 972, OD600, 24 h, no modulator, primary screen (AID 1090);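 note: basal condition with compound alone and no growth modifier present; test concentration not given here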; conditions: S. pombe 972 growth, higher = more signal, called active from +8 up or from −8 down
[14] = budding yeast growth modifiers under rapamycin – strain BY4716, OD600, 96 h, primary screen (AID 1091); note: test concentration not given here; conditions: S. cerevisiae BY4716 + rapamycin, higher = more signal, called active from +8 up or from −8 down
[15] = target: Torsin-1A-interacting protein 2 (Homo sapiens) (UniProt Q8NFQ8); test: small molecules binding lysate-expressed LULL1 – cell lysate, human LULL1 lysate, 635/667 nm fluorescence, primary screen (AID 1092); conditions: small-molecule microarray, hLULL1 lysate binding, 635 nm fluorescence; higher = more signal;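 note: probe is lysate of COS7 cells overexpressing human LULL1; score merges per-feature 667 nm fluorescence with signal-to-noise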
[16] = optical density change of DRC41 E. coli – strain DRC41, OD650, 24 h, E. coli filamentation project, primary screen (AID 1093);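 note: MC1000 strain lacking acrAB efflux and sulA so SOS filamentation is blocked; test concentration not given here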; conditions: E. coli DRC41 growth, higher = more signal, called active from +8 up or from −8 down
[17] = probe aLefty2 binding to arrayed compounds – biochemical, biotinylated probe, 635/667 nm fluorescence, primary screen (AID 1094); conditions: small-molecule microarray, higher = more signal;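 note: score merges spot fluorescence near 667 nm with spot signal-to-noise ratio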
[18] = tested on: Noggin (protein binding on small-molecule microarray); test: small molecules binding Noggin protein – biochemical, 635/667 nm fluorescence, primary screen (AID 1095); conditions: 635 nm fluorescence, higher = more signal;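 note: score merges 667 nm feature fluorescence with signal to noise over triplicate slides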
[19] = target: Neurogenic locus notch homolog protein 3 (Homo sapiens) (UniProt Q9UM47); test: small molecules binding NOTCH3 protein – biochemical, 635/667 nm fluorescence, primary screen (AID 1096); conditions: small-molecule microarray, 635 nm fluorescence, higher = more signal
[20] = probe aEGFR binding to arrayed compounds – biochemical, biotinylated probe, 635/667 nm fluorescence, primary screen (AID 1097); conditions: small-molecule microarray, higher = more signal;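 note: probe is a biotinylated anti-EGFR antibody binding compounds printed on slides; score combines fluorescence near 667 nm and signal to noise of each spot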

Neurogenic locus notch homolog protein 3 (Homo sapiens), sequence (Q9UM47 whole entry, looked up): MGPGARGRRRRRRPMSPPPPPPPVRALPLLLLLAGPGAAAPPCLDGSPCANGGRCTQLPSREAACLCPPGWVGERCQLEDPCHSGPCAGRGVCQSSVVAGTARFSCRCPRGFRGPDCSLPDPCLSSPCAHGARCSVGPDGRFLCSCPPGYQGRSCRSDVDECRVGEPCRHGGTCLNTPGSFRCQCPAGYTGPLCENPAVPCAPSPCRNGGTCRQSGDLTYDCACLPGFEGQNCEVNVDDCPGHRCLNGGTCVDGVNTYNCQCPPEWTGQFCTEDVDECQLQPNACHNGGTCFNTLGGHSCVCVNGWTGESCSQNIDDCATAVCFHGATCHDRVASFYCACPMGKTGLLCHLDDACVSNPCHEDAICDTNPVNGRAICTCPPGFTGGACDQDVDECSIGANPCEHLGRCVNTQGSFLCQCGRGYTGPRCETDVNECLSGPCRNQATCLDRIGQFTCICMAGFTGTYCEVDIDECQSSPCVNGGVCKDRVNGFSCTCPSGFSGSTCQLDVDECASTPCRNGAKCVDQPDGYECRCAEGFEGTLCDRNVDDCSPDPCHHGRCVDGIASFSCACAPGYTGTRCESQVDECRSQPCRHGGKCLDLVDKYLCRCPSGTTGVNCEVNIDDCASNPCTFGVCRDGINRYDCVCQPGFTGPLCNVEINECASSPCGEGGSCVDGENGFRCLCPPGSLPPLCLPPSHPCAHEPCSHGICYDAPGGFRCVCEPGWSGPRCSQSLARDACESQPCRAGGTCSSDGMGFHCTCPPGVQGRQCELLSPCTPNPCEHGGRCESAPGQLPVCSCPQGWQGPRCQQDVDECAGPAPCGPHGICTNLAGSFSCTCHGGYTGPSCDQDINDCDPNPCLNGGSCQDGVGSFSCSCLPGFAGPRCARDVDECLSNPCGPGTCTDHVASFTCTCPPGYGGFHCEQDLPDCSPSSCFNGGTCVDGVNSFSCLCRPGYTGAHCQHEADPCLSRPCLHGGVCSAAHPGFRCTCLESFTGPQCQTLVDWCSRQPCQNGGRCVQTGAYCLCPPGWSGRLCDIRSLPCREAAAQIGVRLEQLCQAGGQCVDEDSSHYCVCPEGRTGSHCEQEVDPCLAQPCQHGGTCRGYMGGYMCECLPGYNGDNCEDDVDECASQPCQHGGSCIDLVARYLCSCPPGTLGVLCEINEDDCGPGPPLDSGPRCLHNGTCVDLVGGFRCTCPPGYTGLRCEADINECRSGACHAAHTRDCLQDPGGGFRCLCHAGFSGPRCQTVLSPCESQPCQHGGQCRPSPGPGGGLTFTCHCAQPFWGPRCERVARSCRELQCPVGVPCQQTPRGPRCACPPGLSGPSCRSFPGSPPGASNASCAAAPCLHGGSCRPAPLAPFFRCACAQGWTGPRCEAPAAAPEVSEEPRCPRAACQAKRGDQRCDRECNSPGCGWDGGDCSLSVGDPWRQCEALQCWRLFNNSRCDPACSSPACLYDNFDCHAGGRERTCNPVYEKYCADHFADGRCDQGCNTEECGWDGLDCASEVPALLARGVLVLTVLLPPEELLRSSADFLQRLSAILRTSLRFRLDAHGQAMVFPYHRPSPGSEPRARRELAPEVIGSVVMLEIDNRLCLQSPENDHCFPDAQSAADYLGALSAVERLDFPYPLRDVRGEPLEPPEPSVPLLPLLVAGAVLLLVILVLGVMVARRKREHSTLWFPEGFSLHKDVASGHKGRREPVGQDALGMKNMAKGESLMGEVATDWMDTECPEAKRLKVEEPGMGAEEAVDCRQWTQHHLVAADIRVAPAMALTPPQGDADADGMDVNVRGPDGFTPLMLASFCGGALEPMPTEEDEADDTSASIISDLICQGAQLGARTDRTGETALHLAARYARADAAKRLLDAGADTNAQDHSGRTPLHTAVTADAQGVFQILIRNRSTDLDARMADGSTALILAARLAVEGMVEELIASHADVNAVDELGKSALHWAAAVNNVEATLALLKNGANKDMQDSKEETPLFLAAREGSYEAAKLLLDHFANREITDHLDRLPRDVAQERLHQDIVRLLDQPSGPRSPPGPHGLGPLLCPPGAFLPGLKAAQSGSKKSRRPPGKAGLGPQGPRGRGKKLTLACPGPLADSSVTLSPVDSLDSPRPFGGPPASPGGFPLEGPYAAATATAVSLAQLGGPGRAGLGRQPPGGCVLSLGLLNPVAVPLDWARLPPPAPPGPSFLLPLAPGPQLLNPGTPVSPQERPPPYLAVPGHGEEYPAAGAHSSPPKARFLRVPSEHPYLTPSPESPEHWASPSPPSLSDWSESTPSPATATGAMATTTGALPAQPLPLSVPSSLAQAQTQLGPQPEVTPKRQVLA
Pro-neuregulin-1, membrane-bound isoform (Homo sapiens), sequence (Q02297 whole entry, looked up, the tested form may be a part, canonical isoform): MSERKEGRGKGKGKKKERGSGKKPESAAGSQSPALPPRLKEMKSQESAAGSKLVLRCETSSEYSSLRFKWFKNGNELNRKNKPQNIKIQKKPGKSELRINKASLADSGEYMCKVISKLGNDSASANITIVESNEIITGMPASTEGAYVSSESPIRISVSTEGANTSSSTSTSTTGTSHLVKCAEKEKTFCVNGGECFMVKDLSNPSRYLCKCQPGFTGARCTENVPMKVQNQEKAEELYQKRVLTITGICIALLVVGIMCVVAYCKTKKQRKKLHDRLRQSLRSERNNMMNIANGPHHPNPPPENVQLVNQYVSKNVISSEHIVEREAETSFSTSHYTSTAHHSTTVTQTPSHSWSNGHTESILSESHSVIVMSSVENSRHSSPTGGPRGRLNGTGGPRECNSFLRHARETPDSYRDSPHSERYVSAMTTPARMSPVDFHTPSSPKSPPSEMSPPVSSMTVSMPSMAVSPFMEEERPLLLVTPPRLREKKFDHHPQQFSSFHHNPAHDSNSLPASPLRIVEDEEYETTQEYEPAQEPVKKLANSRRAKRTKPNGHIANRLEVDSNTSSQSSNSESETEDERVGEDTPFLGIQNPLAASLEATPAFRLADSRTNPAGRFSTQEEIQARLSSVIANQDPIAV
Torsin-1A-interacting protein 2 (Homo sapiens), sequence (Q8NFQ8 whole entry, looked up): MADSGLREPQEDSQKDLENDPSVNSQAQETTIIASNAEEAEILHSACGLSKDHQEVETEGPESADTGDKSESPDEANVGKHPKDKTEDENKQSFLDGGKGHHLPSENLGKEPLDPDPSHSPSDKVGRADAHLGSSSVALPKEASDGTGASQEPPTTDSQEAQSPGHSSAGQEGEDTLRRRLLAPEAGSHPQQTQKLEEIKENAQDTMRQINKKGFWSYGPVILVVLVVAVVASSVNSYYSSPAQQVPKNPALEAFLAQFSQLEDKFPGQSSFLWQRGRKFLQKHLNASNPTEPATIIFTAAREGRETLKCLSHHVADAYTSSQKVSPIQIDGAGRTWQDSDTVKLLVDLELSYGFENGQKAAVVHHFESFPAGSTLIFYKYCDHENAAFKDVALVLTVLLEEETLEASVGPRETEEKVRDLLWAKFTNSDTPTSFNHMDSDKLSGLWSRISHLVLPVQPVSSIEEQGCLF

Row | Structure (SMILES) | composite z-score [1] | composite z-score [2] | composite z-score [3] | composite z-score [4] | composite z-score [5] | composite z-score [6] | composite z-score [7] | z-score [8] | composite z-score [9] | composite z-score [10] | composite z-score [11] | z-score [12] | z-score [13] | z-score [14] | composite z-score [15] | z-score [16] | composite z-score [17] | composite z-score [18] | composite z-score [19] | composite z-score [20]
1 | NC(=O)NCC#Cc1ccc2c(c1)[C@]1(C(=O)N2)[C@H](C(=O)Nc2nc3ccccc3s2)[C@H]2C(=O)O[C@H](c3ccccc3)[C@H](c3ccccc3)N2[C@@H]1c1ccc(O)cc1 | 0.187 | 0.544 | -0.0415 | 0.604 | 0.455 | 0.339 | -0.15 | 1.46 (inactive) | 0.623 | 0.142 | 1.41 | 3.89 (inactive) | 3.26 (inactive) | 7.47 (inactive) | -0.569 | 2.01 (inactive) | 0.14 | 0.614 | 1.05 | -0.0701
2 | [N-]=[N+]=Nc1ccccc1[C@@H]1OC(c2ccc(OCCCO)cc2)=N[C@]1(CCS(=O)(=O)c1ccccc1)C(=O)NCCN1CCOCC1 | 0.483 | 1.88 | 0.0315 | 0.664 | 1.58 | 0.806 | 1.25 | 1.2 (inactive) | 0.925 | 0.417 | 1.55 | -0.564 (inactive) | -0.727 (inactive) | 0.519 (inactive) | 3.15 | 0.0992 (inactive) | 0.383 | 0.038 | 0.808 | 0.354
3 | NC(=O)NCC#Cc1ccc2c(c1)[C@]1(C(=O)N2)[C@H](c2ccc(O)cc2)N2[C@H](c3ccccc3)[C@H](c3ccccc3)OC(=O)[C@H]2[C@@H]1C(=O)Nc1nc2ccccc2s1 | 0.289 | 0.21 | -0.0222 | 0.478 | 0.768 | 0.434 | 0.633 | 0.63 (inactive) | 0.185 | 0.0881 | 1.39 | 4.88 (inactive) | 4.35 (inactive) | 8.57 (active) | 1.07 | 1.06 (inactive) | 0.122 | 1.05 | 0.362 | -0.0975
